Records with an inconclusive call do not appear. Activity calls are given as the source filed them. Unless noted, the call rests on the fitted dose curve; in most records, active means well fitted curve in the direction sought with a large enough effect in the repeat runs; inconclusive means weak or mixed curves; inactive means no such curve, though single readings can be large; an effect the other way counts as inactive or inconclusive.
Legend:
[1] = target: Thyrotropin receptor (Homo sapiens) (UniProt P16473); test: qHTS assay to identify small molecule agonists of the thyroid stimulating hormone receptor (TSHR) signaling pathway (AID 1224843; calls by dose curve; further: nearly all actives have a fitted effect of over 45% in size)
Sequence of Thyrotropin receptor (Homo sapiens) (P16473 whole entry, looked up): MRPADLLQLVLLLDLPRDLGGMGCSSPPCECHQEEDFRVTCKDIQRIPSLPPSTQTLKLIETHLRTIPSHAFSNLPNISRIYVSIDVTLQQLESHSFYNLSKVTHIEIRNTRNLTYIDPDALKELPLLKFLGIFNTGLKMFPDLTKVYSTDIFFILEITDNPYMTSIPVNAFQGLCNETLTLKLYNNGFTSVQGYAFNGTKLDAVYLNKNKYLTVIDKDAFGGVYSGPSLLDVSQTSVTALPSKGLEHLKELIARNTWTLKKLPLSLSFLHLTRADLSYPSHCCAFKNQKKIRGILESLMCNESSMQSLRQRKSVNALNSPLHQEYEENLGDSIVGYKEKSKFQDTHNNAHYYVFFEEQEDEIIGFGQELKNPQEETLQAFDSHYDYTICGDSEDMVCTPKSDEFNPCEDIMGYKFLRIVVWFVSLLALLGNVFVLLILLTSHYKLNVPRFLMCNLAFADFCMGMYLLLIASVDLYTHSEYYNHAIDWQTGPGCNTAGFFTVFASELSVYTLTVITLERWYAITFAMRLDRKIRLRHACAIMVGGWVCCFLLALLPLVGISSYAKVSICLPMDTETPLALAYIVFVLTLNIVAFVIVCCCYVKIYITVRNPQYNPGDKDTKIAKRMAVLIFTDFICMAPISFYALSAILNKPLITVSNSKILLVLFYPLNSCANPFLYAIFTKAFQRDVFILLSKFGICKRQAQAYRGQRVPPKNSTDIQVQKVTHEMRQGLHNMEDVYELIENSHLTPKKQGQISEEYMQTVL
How it was run: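 TSHR-HEK293 cells in agonist mode, 30 min room-temperature step, then cAMP measured by competitive HTRF (cAMP-d2 with anti-cAMP cryptate) after 1 h at room temperature. Tested at 15 concentrations in triplicate.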

[2] = qHTS assay to identify small molecule agonists of the hypoxia (HIF-1) signaling pathway - cell viability counter screen (AID 1224844; calls by dose curve; further: nearly all actives have a fitted effect of over 50% in size)
How it was run: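 Tox21 10K compounds were added to HRE-bla ME-180 cells (0.5% dialyzed FBS) and incubated 17 hrs at 37C; ATP-based CellTiter-Glo luminescence then reported cell viability in the same wells.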

[3] = qHTS assay to identify small molecule agonists of the hypoxia (HIF-1) signaling pathway (AID 1224846; active means well fitted activation curve with a large enough effect in the signal ratio in the repeat runs, not every such curve was filed as active; the % refers to the signal ratio)
How it was run: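 Steps: seed ME-180 HRE-bla cells (2,000/well, 0.5% dialyzed FBS); incubate 5 hrs at 37C; pin-transfer compounds or DMSO; incubate 17 hrs; add LiveBLAzer B/G substrate CCF4-AM; measure reporter activation by FRET.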

[4] = qHTS assay to identify small molecule agonists of H2AX - cell viability counter screen (AID 1224847; calls by dose curve; further: top concentration of the series differs between compounds; nearly all actives have a fitted effect of over 30% in size)
How it was run: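 For this counter screen, overnight-attached CHO-K1 cells received test compounds (15 concentrations, 0.76% DMSO final); 3 hr later at 37C, CellTiter-Glo reagent was added and luminescence recorded after 30 min at room temperature.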

[5] = qHTS RealTime-Glo MT Cell Viability Assay in HepG2 cells - 24 hour (AID 1224867); further: nearly all actives have a fitted effect of over 50% in size
How it was run: (§1)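 Real-time, nonlytic viability: 600 HepG2 cells/well mixed with NanoLuc enzyme plus prosubstrate; 5 h settle, compound (DMSO) added by pintool; luminescence monitored over 40 h at 37 C.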

[6] = qHTS RealTime-Glo MT Cell Viability Assay in HEK293 cells - 32 hour (AID 1224868); further: top concentration of the series differs between compounds; nearly all actives have a fitted effect of over 50% in size
How it was run: (§2)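 Cells + reagent dispensed (600 cells/well, HEK293) → 5 h at 37 C/5% CO2 → 23 nL compound in DMSO pinned → 40 h at 37 C → luminescence read at 0, 8, 16, 24, 32, 40 h.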

[7] = A CellTox Green Cytotoxicity Assay to monitor cytotoxicity in HEK293 cells - 0 hour (AID 1224869); further: nearly all actives have a fitted effect of over 50% in size
How it was run: (§3)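 Cytotoxicity was tracked continuously in HEK293 cells by a DNA-binding dye excluded from viable cells. Compounds were transferred in DMSO 5 h after seeding; fluorescence was recorded at intervals up to 40 h.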

[8] = qHTS RealTime-Glo MT Cell Viability Assay in HepG2 cells - 40 hour (AID 1224870); further: nearly all actives have a fitted effect of over 50% in size
How it was run: (§4)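 HepG2 cells (600/well) mixed with RealTime-Glo MT reagent, settled 5 h at 37 C/5% CO2 before compound addition. Nonlytic NanoLuc luminescence from viable-cell prosubstrate reduction read repeatedly during 40 h treatment at 37 C.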

[9] = qHTS RealTime-Glo MT Cell Viability Assay in HEK293 cells - 16 hour (AID 1224872)
How it was run: as §2

[10] = qHTS RealTime-Glo MT Cell Viability Assay in HepG2 cells - 8 hour (AID 1224873); further: nearly all actives have a fitted effect of over 55% in size; further: potency means the concentration at half of the fitted maximal effect
How it was run: as §4

[11] = qHTS RealTime-Glo MT Cell Viability Assay in HEK293 cells - 40 hour (AID 1224874); conditions: RealTime-Glo luminescence; max response: active compounds read low; further: nearly all actives have a fitted effect of over 50% in size
How it was run: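 Nonlytic bioluminescent viability monitoring. HEK293 at 600 cells/well with reagent; 5 h settle; compound transfer by pintool; plates held at 37 C and read at set time points.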

[12] = A CellTox Green Cytotoxicity Assay to monitor cytotoxicity in HEK293 cells - 24 hour (AID 1224875); further: nearly all actives have a fitted effect of over 45% in size
How it was run: as §3

[13] = A CellTox Green Cytotoxicity Assay to monitor cytotoxicity in HepG2 cells - 16 hour (AID 1224876); further: nearly all actives have a fitted effect of over 45% in size
How it was run: (§5)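 Real-time, homogeneous cytotoxicity readout: dead-cell DNA staining by CellTox Green in HepG2 monolayers, fluorescence measured at timed intervals up to 40 h of continuous compound exposure.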

[14] = qHTS RealTime-Glo MT Cell Viability Assay in HepG2 cells - 32 hour (AID 1224877); further: nearly all actives have a fitted effect of over 55% in size
How it was run: as §1

[15] = A CellTox Green Cytotoxicity Assay to monitor cytotoxicity in HepG2 cells - 24 hour (AID 1224878); further: nearly all actives have a fitted effect of over 45% in size
How it was run: as §5

[16] = A CellTox Green Cytotoxicity Assay to monitor cytotoxicity in HepG2 cells - 40 hour (AID 1224879); further: nearly all actives have a fitted effect of over 40% in size
How it was run: as §5

[17] = qHTS assay to identify small molecule agonists of the estrogen related receptor (ERR) signaling pathway from Tox21 library (AID 1224849; calls by dose curve; further: nearly all actives have a fitted effect of over 15% in size); conditions: ERR reporter cell line, ONE-Glo luciferase, 18 h; at 92.4 µM (top of the series) unless noted
How it was run: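 Agonist signal is luciferase luminescence from an ERR reporter cell line treated 18 h at 37 C with DMSO-dissolved compounds, read 30 min after ONE-Glo addition at room temperature.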

[18] = A CellTox Green Cytotoxicity Assay to monitor cytotoxicity in HEK293 cells - 40 hour (AID 1224871); further: nearly all actives have a fitted effect of over 45% in size
How it was run: as §3

[19] = qHTS assay to identify small molecule agonists of H2AX (AID 1224845; active means well fitted activation curve with a large enough effect in the signal ratio in the repeat runs, not every such curve was filed as active; the % refers to the signal ratio)
How it was run: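 Wild-type CHO-K1 cells, plated overnight, exposed 3hr at 37C to 15 concentrations (0.76% DMSO final). Lysed, then HTRF anti-pH2AX (S139) cryptate and anti-H2AX-d2 antibodies, 24 hr room temperature; 665/620 nm emission read.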

[20] = qHTS assay to identify small molecule antagonists of the estrogen related receptor (ERR) signaling pathway from Tox21 library (AID 1224848); further: nearly all actives have a fitted effect of over 50% in size; further: potency means the concentration at half of the fitted maximal effect
How it was run: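 ERR reporter cell line (from NTP) seeded 2,000 cells/well, rested 6 h at 37 C/5% CO2, then pin-dosed with compounds in DMSO. After 18 h at 37 C, ONE-Glo added; luminescence read after 30 min at room temperature.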
On the % scale 0 is the no-effect control and ±100 the full control effect.

O=C(/C=C/c1ccc(O)c(O)c1)O[C@@H]1C[C@@](OC(=O)/C=C/c2ccc(O)c(O)c2)(C(=O)O)C[C@@H](O)[C@@H]1O
inactive: Potency [1] | Potency [2] | outcome [3] | Potency [4] | Potency [5] | Potency [6] | Potency [7] | Potency [8] | Potency [9] | Potency [10] | max response [11] 3.32% | Potency [12] | Potency [13] | Potency [14] | Potency [15] | Potency [16]

CCOC(=O)C1=C(C)NC(C)=C(C(=O)OC)C1c1cccc(Cl)c1Cl (stereo not given)
active: Potency [10] 19 µM
inactive: Potency [1] | Potency [2] | outcome [3] | Potency [4] | activity change, positive = activation [17] -28.7% [at 42.5 µM] | Potency [7] | Potency [18] | Potency [12] | Potency [15] | Potency [16]

Cc1cc(C)c(N)cc1C
inactive: Potency [1] | Potency [2] | outcome [3] | Potency [4] | Potency [6] | Potency [7] | Potency [8] | Potency [18] | Potency [9] | Potency [10] | max response [11] 1.12% | Potency [12] | Potency [13] | Potency [14] | Potency [15] | Potency [16]

CCC(C)(C)OC
inactive: Potency [1] | Potency [19] | outcome [3] | Potency [4] | Potency [20] | activity change, positive = activation [17] -8.72% | Potency [5] | Potency [6] | Potency [7] | Potency [8] | Potency [18] | Potency [9] | Potency [10] | max response [11] 7.38% | Potency [12] | Potency [13] | Potency [14] | Potency [15] | Potency [16]

CCOC(C)=O
inactive: Potency [1] | Potency [2] | Potency [4] | Potency [5] | Potency [6] | Potency [7] | Potency [8] | Potency [18] | Potency [9] | Potency [10] | max response [11] 0.693% | Potency [12] | Potency [13] | Potency [14] | Potency [15] | Potency [16]

Oc1ccc(Cl)c2cccnc12
inactive: Potency [1] | Potency [2] | Potency [4] | activity change, positive = activation [17] -56.3% [at 42.5 µM] | Potency [7] | Potency [8] | Potency [9] | Potency [10] | Potency [12] | Potency [13] | Potency [14] | Potency [15]
active: Potency [20] 29.8 µM

CC(=O)c1cc2ccccc2s1
inactive: Potency [1] | Potency [2] | Potency [4] | Potency [5] | Potency [6] | Potency [8] | Potency [18] | Potency [9] | Potency [10] | max response [11] 2.63% | Potency [12] | Potency [13] | Potency [15] | Potency [16]
